Reference: PubChem BioAssay (Tox21)
Values joined by “and” are separate entries in the source; they are usually repeats but may differ in a detail not shown here. Equal values may be shown once. Results filed as inconclusive are left out. A call without a number means that no potency is given here. More than one record can exist for a structure, and the calls need not agree. Active and inactive are the calls of the source. Unless noted, calls follow the shape of the dose curve; as a rule, active = well fitted curve in the direction sought with a large enough effect in the repeat runs; inconclusive = weak or mixed curves; inactive = no such curve, though single readings can be large; an effect the other way counts as inactive or inconclusive.

How the values were obtained:
[1] = qHTS assay to identify small molecule agonists of the peroxisome proliferator-activated receptor delta (PPARd) signaling pathway - cell viability counter screen (AID 743211); also: nearly all actives have a fitted effect of over 55% in size; also: potency is read from the fitted curve at half-maximal effect
How it was run: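 Viability was measured as CellTiter-Glo luminescence (30 min, room temperature) in the same wells as the beta-lactamase readout. GeneBLAzer PPARd UAS-bla HEK293H cells received compound after 5 h plating and were incubated 17 h at 37 C.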

[2] = target: Peroxisome proliferator-activated receptor delta (Homo sapiens) (UniProt Q03181); assay: qHTS assay to identify small molecule agonists of the peroxisome proliferator-activated receptor delta (PPARd) signaling pathway (AID 743212; calls by dose curve; also: potency is read from the fitted curve at half-maximal effect)
How it was run: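 HEK293H UAS-bla reporter cells, human PPARd system; compounds delivered in DMSO after 5 h plating, then at 37 C. Beta-lactamase FRET read, 2 h RT substrate step.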

[3] = qHTS assay to identify small molecule antagonists of the peroxisome proliferator-activated receptor delta (PPARd) signaling pathway - cell viability counter screen (AID 743213); also: nearly all actives have a fitted effect of over 50% in size; also: potency is read from the fitted curve at half-maximal effect
How it was run: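 Viability counter-screen, qHTS format: PPARd-bla HEK293H, L165041 300 nM final, 17 h compound exposure at 37 C, CellTiter-Glo luminescence after 30 min RT.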

[4] = target: Peroxisome proliferator-activated receptor delta (Homo sapiens) (UniProt Q03181); assay: qHTS assay to identify small molecule antagonists of the peroxisome proliferator-activated receptor delta (PPARd) signaling pathway (AID 743215; active = well fitted inhibition curve with a large enough effect in the signal ratio in the repeat runs, not every such curve was filed as active; the % refers to the signal ratio;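 also: cells stimulated with agonist L165041 at 300 nM final during compound exposure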; also: potency is read from the fitted curve at half-maximal effect)
How it was run: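 Inhibition of L165041-driven (300 nM final) PPARd signaling is scored in HEK293H UAS-bla cells. Exposure lasts 17 h at 37 C; beta-lactamase activity is then read by FRET substrate fluorescence after 2 h at room temperature.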

[5] = qHTS assay to identify small molecule agonists of the farnesoid-X-receptor (FXR) signaling pathway - cell viability counter screen (AID 743218); also: nearly all actives have a fitted effect of over 45% in size; also: potency is read from the fitted curve at half-maximal effect
How it was run: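 Cytotoxicity counter-screen run in parallel, same wells: FXR-UAS-bla HEK 293T cells dosed 16 h at 37 C, viability read by CellTiter-Glo luminescence after 30 min at room temperature.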

[6] = qHTS assay to identify small molecule antagonists of the farnesoid-X-receptor (FXR) signaling pathway - cell viability counter screen (AID 743221; active = well fitted cell-killing curve with a large enough effect in the repeat runs, not every such curve was filed as active; also: nearly all actives have a fitted effect of over 50% in size; also: potency is read from the fitted curve at half-maximal effect)
How it was run: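 Cytotoxicity counter screen run in the FXR-bla reporter wells: HEK 293T cells exposed to compound with 50 uM (final) chenodeoxycholic acid for 16 h, 37 C, then viability measured by CellTiter-Glo luminescence after 30 min, room temperature.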

[7] = target: Vitamin D3 receptor (Homo sapiens) (UniProt P11473); assay: qHTS assay to identify small molecule antagonists of the vitamin D receptor (VDR) signaling pathway (AID 743223; active = well fitted inhibition curve with a large enough effect in the signal ratio in the repeat runs, not every such curve was filed as active; the % refers to the signal ratio)
How it was run: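 Antagonist mode: compound added to VDR-bla cells alongside agonist 1alpha,25-dihydroxyvitamin D3 (3 nM final), incubation 16 h at 37C. Read-out is LiveBLAzer FRET fluorescence, 2 h at room temperature.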

[8] = target: Vitamin D3 receptor (Homo sapiens) (UniProt P11473); assay: qHTS assay to identify small molecule agonists of the vitamin D receptor (VDR) signaling pathway (AID 743222; calls by dose curve)
How it was run: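 Quantitative HTS agonist-mode screen: compounds in DMSO were pin-transferred onto VDR-bla cells and incubated 16 h at 37C, 5% CO2. Reporter activity was detected with LiveBLAzer B/G FRET substrate after 2 h at room temperature.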

[9] = target: Bile acid receptor (Homo sapiens) (UniProt Q96RI1); assay: qHTS assay to identify small molecule antagonists of the farnesoid-X-receptor (FXR) signaling pathway (AID 743217; active = well fitted inhibition curve with a large enough effect in the signal ratio in the repeat runs, not every such curve was filed as active; the % refers to the signal ratio)
How it was run: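 Antagonist mode against 50 uM (final) chenodeoxycholic acid stimulation in FXR-bla HEK 293T cells, 16 h at 37 °C. Inhibition detected as reduced beta-lactamase activity via LiveBLAzer B/G FRET fluorescence after 2 h at room temperature.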

[10] = target: Bile acid receptor (Homo sapiens) (UniProt Q96RI1); assay: qHTS assay to identify small molecule agonists of the farnesoid-X-receptor (FXR) signaling pathway (AID 743220; active = well fitted activation curve with a large enough effect in the signal ratio in the repeat runs, not every such curve was filed as active; the % refers to the signal ratio)
How it was run: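 Beta-lactamase reporter under UAS control in GeneBLAzer FXR HEK 293T cells (5000/well) measured with LiveBLAzer FRET substrate after 2 h at room temperature. Compound exposure lasted 16 h at 37C.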

Chain of Vitamin D3 receptor (Homo sapiens) (P11473 whole entry, looked up): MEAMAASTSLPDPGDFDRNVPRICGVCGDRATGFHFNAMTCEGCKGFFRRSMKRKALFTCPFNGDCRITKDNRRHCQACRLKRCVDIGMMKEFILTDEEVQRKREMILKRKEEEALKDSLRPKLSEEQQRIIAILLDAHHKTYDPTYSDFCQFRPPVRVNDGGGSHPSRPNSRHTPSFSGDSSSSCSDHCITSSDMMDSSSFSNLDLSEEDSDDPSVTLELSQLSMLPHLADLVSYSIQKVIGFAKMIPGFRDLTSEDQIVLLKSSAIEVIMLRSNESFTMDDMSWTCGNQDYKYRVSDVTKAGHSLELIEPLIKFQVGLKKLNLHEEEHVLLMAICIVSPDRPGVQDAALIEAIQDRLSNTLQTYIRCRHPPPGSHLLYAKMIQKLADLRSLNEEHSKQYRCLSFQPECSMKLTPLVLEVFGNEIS
Chain of Bile acid receptor (Homo sapiens) (Q96RI1 whole entry, looked up): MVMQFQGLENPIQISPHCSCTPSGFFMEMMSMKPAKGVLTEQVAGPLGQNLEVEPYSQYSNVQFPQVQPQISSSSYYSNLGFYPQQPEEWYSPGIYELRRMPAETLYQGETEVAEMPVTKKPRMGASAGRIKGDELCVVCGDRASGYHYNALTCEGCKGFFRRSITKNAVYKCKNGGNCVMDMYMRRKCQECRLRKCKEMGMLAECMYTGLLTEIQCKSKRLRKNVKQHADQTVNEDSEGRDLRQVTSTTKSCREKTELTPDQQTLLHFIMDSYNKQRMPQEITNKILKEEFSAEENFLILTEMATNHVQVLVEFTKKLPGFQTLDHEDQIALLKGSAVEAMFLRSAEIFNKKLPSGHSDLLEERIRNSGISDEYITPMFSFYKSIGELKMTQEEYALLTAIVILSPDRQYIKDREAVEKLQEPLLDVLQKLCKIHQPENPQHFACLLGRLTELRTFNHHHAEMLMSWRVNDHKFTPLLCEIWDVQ
Chain of Peroxisome proliferator-activated receptor delta (Homo sapiens) (Q03181 whole entry, looked up): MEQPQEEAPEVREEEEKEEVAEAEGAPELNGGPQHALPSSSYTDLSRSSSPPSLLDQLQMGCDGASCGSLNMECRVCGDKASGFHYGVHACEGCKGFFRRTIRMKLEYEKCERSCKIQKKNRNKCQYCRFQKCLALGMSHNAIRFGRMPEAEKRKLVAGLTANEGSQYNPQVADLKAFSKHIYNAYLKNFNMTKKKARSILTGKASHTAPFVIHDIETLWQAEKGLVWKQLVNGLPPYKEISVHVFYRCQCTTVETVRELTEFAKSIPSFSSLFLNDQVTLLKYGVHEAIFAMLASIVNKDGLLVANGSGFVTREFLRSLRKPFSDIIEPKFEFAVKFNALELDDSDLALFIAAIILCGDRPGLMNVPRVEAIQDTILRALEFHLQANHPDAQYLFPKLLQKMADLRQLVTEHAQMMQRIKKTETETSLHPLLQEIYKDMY

SMILES	Potency [1]	Potency [2]	Potency [3]	Potency [4]	Potency [5]	Potency [6]	outcome [7]	outcome [8]	Potency [9]	outcome [10]
CCCCC(CC)COC(=O)c1ccc(C(=O)OCC(CC)CCCC)c(C(=O)OCC(CC)CCCC)c1 (stereo not drawn)	inactive	inactive	inactive	inactive	inactive	inactive	inactive			
O=C(Nc1ccc(Br)cc1)c1cc(Br)cc(Br)c1O	6.14 µM (active) and 2.45 µM (active) and 8.41 µM (active)	inactive	1.55 µM (active)	6.89 µM (active)	3.45 µM (active) and 1.55 µM (active) and 7.5 µM (active)	9.74 µM (active) and 2.45 µM (active) and 13.3 µM (active)	inactive			
O=S(=O)(Oc1ccc(Cl)cc1)c1ccc(Cl)cc1	inactive	inactive	inactive	inactive	inactive	inactive	inactive	inactive		
C=CC(=O)OCCO	inactive	inactive	inactive	inactive	inactive	inactive	inactive			
Nn1cnnc1	inactive	inactive	inactive	inactive	inactive	inactive	inactive			
CNC(=O)N(C)c1nnc(C(C)(C)C)s1	inactive	inactive	inactive	inactive	inactive	inactive	inactive			
Oc1cc(Cl)ccc1Oc1ccc(Cl)cc1Cl	20 µM (active) and 15 µM (active)	inactive	28 µM (active) and inactive	inactive	42.1 µM (active)	56.2 µM (active)	inactive	inactive		
CC(C)c1ccc(CO)cc1	inactive	inactive	inactive		inactive	inactive	inactive		inactive	inactive
CCCCCCCCCCCOC(=O)c1ccccc1C(=O)OCCCCCCCCCCC	inactive	inactive	inactive	inactive	inactive	inactive	inactive			
Nc1ccc(Cl)c(Cl)c1	inactive	inactive	inactive	inactive	inactive	inactive	inactive			
c1ccc(P(c2ccccc2)c2ccccc2)cc1	inactive	inactive	inactive	inactive	inactive	inactive	inactive			
COC(=O)c1sccc1S(=O)(=O)NC(=O)Nc1nc(C)nc(OC)n1	inactive	inactive	inactive	inactive	inactive	inactive	inactive			
CC(C)NC(C)C	inactive	inactive	inactive	inactive	inactive	inactive	inactive			
CCCCCc1cc(O)cc(O)c1	inactive	inactive	inactive		inactive	inactive	inactive		inactive	inactive
CCOc1cc(Oc2ccc(C(F)(F)F)cc2Cl)ccc1[N+](=O)[O-]	inactive	inactive	inactive			inactive			inactive	inactive
O=Cc1ccco1	inactive	inactive	inactive	inactive	inactive	inactive	inactive	inactive		
CCOP(=S)(OCC)O/N=C(\C#N)c1ccccc1	inactive	inactive		inactive	inactive	inactive	inactive	inactive	inactive	inactive
CCN(CC)C(=O)/C(Cl)=C(\C)OP(=O)(OC)OC	inactive	inactive	inactive	inactive	inactive	inactive	inactive			
COc1ccc(C(CN(C)C)C2(O)CCCCC2)cc1 (stereo not drawn)	inactive	inactive	inactive	inactive	inactive	inactive	inactive			
C1=Cc2cccc3cccc1c23	inactive	inactive	inactive	inactive	inactive	inactive	inactive			
O=[N+]([O-])c1c(Cl)c(Cl)c(Cl)c(Cl)c1Cl	inactive	inactive	inactive	inactive	inactive	inactive	inactive			
C=CCc1ccc(OC)cc1	inactive	inactive	inactive		inactive	inactive				

SMILES	Potency [1]	Potency [2]	Potency [3]	Potency [4]	Potency [5]	Potency [6]	outcome [7]	outcome [8]	Potency [9]	outcome [10]
N#Cc1cc(Br)c(O)c(Br)c1	inactive	inactive		inactive		inactive			inactive	inactive
Nc1ccc(-c2ccccc2)cc1	inactive	inactive	inactive	inactive	inactive	inactive	inactive			
Cc1ccccc1[N+](=O)[O-]	inactive	inactive	inactive		inactive	inactive	inactive	inactive		
O=C(O)C(F)(F)C(F)(F)C(F)(F)C(F)(F)C(F)(F)C(F)(F)C(F)(F)F	inactive	19.4 µM (active)	inactive		inactive	inactive	inactive			
CC(O)CCO (stereo not drawn)	inactive	inactive	inactive	inactive	inactive	inactive	inactive			
NNC(=S)NN		inactive	inactive	inactive	inactive	inactive	inactive			
Oc1cc(Cl)c(Cl)cc1Cl	inactive		inactive		inactive	inactive				
C=CCc1ccc2c(c1)OCO2	inactive		inactive		inactive	inactive	inactive			
CC1(C)C(C=C(Cl)Cl)C1C(=O)OC(C#N)c1cccc(Oc2ccccc2)c1 (stereo not drawn)	inactive		inactive		inactive	inactive	inactive	inactive		
CCOC(=O)C(C)OC(=O)c1cc(Oc2ccc(C(F)(F)F)cc2Cl)ccc1[N+](=O)[O-] (stereo not drawn)		inactive	inactive	inactive		inactive				
Nc1ccc(Cl)cc1N	inactive		inactive		inactive	inactive				
CCC(C)c1cc([N+](=O)[O-])cc([N+](=O)[O-])c1O (stereo not drawn)	inactive		inactive	inactive	inactive	inactive	inactive	inactive	inactive	inactive
Nc1ccncc1	inactive	inactive		inactive	inactive	inactive	inactive	inactive		
CCCCCCOC(=O)c1ccccc1C(=O)OCCCCCC		inactive	inactive	inactive	inactive	inactive				
CN(C)c1ccc(C(=O)c2ccc(N(C)C)cc2)cc1			inactive		inactive	inactive		inactive		inactive
Cc1cc(C)cc(C)c1	inactive		inactive		inactive	inactive	inactive			
c1cc(OCC2CO2)ccc1Cc1ccc(OCC2CO2)cc1 (stereo not drawn)	inactive		inactive		inactive	inactive			inactive	inactive
O=C1C=CC(=O)C=C1	inactive		inactive			inactive				
CC(C)Oc1cc(-n2nc(C(C)(C)C)oc2=O)c(Cl)cc1Cl	15.5 µM (active)		inactive and 27.5 µM (active)	inactive	inactive and 38.9 µM (active)	inactive and 49 µM (active)	inactive			inactive
CCC(C)(C)c1ccc(O)cc1	49.5 µM (active) and inactive		inactive		inactive	inactive	inactive	inactive	inactive	inactive
CCOC(=S)S			29.3 µM (active)		inactive	inactive			inactive	
Nc1ccc(-c2ccc(N)c(N)c2)cc1N	inactive	inactive			inactive	inactive		inactive	inactive	inactive

SMILES	Potency [1]	Potency [2]	Potency [3]	Potency [4]	Potency [5]	Potency [6]	outcome [7]	outcome [8]	Potency [9]	outcome [10]
CCCCC(CC)COC(=O)Cl (stereo not drawn)	inactive		inactive		inactive	inactive	inactive	inactive	inactive	inactive
Oc1c(Cl)c(Cl)c(Cl)c(Cl)c1Cl	inactive					inactive	inactive			inactive
NNC(N)=S		inactive	8.07 µM (active) and inactive	43.6 µM (active)	inactive	inactive	inactive		inactive	inactive
Cc1ccc(N)c(N)c1	inactive		inactive		inactive	inactive	inactive	inactive		
CC(C)(c1cc(Cl)c(O)c(Cl)c1)c1cc(Cl)c(O)c(Cl)c1		inactive	inactive	inactive	inactive	inactive	inactive			
CNC(=O)Oc1cccc2c1OC(C)(C)O2	inactive		inactive	inactive	inactive	inactive			inactive	inactive
CCC(C)c1ccc(O)cc1 (stereo not drawn)	inactive		inactive		inactive	inactive			inactive	inactive
C[C@]12CCC(=O)C(O)=C1CC[C@@H]1[C@@H]2CC[C@]2(C)C(=O)CC[C@@H]12	inactive		inactive		inactive	inactive	inactive			
O=c1oc2ccccc2c(O)c1C(CC(O)c1ccc(-c2ccc(Br)cc2)cc1)c1ccccc1 (stereo not drawn)	inactive		inactive		inactive	inactive			inactive	
CCCCOCCOP(=O)(OCCOCCCC)OCCOCCCC		inactive	inactive	inactive	inactive	inactive	inactive			
CCN(CC)C(=O)SCc1ccc(Cl)cc1	inactive		inactive			inactive	inactive	inactive	inactive	inactive
N#CCCCl	inactive		inactive		inactive	inactive	inactive	inactive		
CCCCN(CCCC)N=O	inactive		inactive		inactive	inactive			inactive	inactive
CCC(C)(c1ccc(O)cc1)c1ccc(O)cc1	54.9 µM (active) and inactive		inactive		inactive	inactive			inactive	inactive
C[C@]12CCC(=O)C[C@@H]1CC[C@@H]1[C@@H]2CC[C@]2(C)[C@@H](O)CC[C@@H]12	inactive				inactive					
S=C1NCCN1	inactive		inactive		inactive	inactive	inactive	inactive		
CCOCN(C(=O)CCl)c1c(C)cccc1CC	41.2 µM (active)		inactive			inactive	inactive	inactive		
c1ccc(-c2cccc(-c3ccccc3)c2)cc1	inactive		inactive		inactive	inactive			inactive	inactive
c1ccc(N=Nc2ccccc2)cc1	inactive		inactive		inactive	inactive	inactive	inactive		
Cc1cccc(N)c1N	inactive				inactive	inactive		inactive	inactive	inactive
CCCCNC(=O)n1c(NC(=O)OC)nc2ccccc21	inactive		inactive		inactive	inactive				inactive
